In PubChem BioAssay (EPA / NIEHS) one finds outcome and AC50 data, which are given here for five molecules.

Active and inactive are the calls of the source. Rule for the calls: active = hit-call score of the fitted dose curve at least 0.9, where 1 is the maximum; inactive = score below 0.9.

Test [1] has as its target Transcription factor E2F1 (Homo sapiens) (UniProt Q01094). Kind of test: ATG_E2F_CIS: Attagene CIS-FACTORIAL HepG2 Assay for human E2F Transcription Factor 1 (AID 2282935). Conditions: HepG2 Attagene cis-reporter, E2F reporter RNA transcripts; actives raise or lower the signal. The procedure, abridged:
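Transient MRTU transfection of HepG2; 24 h compound exposure; RNA → oligo(dT) RT → PCR → FAM label → HpaI cut → CE fluorescence. Gain/loss of signal fit against DMSO.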

The nature of test [2]: ATG_E_Box_CIS: Attagene CIS-FACTORIAL HepG2 Assay for human Enhancer Box (E-box) (AID 2282936). Conditions: HepG2 E-box cis-reporter transcription, actives raise or lower the signal. In short, it runs like this:
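Transiently transfected HepG2, endogenous TF-driven reporters, 24 h dosing. Readout: RT-PCR plus capillary electrophoresis of fluorescent reporter fragments. Gain or loss of signal fitted bidirectionally against DMSO baseline.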

Test [3] in a line: ATG_EGR_CIS: Attagene CIS-FACTORIAL HepG2 Assay for human Early Growth Response 1 (EGR1) (AID 2282938). Conditions: HepG2 Attagene CIS-FACTORIAL EGR reporter mRNA; actives raise or lower the signal. The procedure, abridged:
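Activity is taken as induction or loss of reporter mRNA versus DMSO, fitted bidirectionally. Transcripts from cis-regulated reporter units in transiently transfected HepG2 were measured after 24 h by RT-PCR with capillary electrophoresis.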

The nature of test [4]: ATG_M_19_CIS: Attagene CIS-FACTORIAL HepG2 Assay for M19 Transcription Factor (Internal Marker) (AID 2282939). Conditions: HepG2 Attagene CIS-FACTORIAL M19 internal marker reporter; actives raise or lower the signal. In short, it runs like this:
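Following a 24 h exposure, RNA from transfected HepG2 cells was reverse-transcribed, PCR-amplified with reporter-specific primers, end-labelled with 6-FAM and HpaI-digested before capillary separation. Values represent gain or loss versus DMSO.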

A short description of test [5]: ATG_ERE_CIS: Attagene CIS-FACTORIAL HepG2 Assay for Estrogen Response Element (ERE) (AID 2282940). Conditions: HepG2 ERE cis-reporter, Attagene RNA transcript; actives raise or lower the signal. In short, it runs like this: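 HepG2, transient cis-reporter units, 24 h exposure. RNA isolated, oligo(dT) RT, reporter-specific PCR, FAM extension, HpaI cut, CE detection. Gain/loss-of-signal vs DMSO.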

Test [6] can be described thus: ATG_Ets_CIS: Attagene CIS-FACTORIAL HepG2 Assay for human Erythroblast Transformation Specific (ETS) (AID 2282941). As to conditions: HepG2 ETS cis-reporter transcription, actives raise or lower the signal. In short, it runs like this:
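RT-PCR/capillary electrophoresis fluorescence read-out of reporter mRNA; HepG2 transient multi-reporter transfection; 24 h compound exposure; gain or loss of signal fitted bidirectionally relative to DMSO.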

Test [7] deals with Hepatocyte nuclear factor 3-beta (Homo sapiens) (UniProt Q9Y261). Kind of test: ATG_FoxA2_CIS: Attagene CIS-FACTORIAL HepG2 Assay for human Forkhead box A2 (FOXA2) (AID 2282942). Conditions: HepG2 cis-reporter transcription factor activity, 24 h; actives raise or lower the signal. In short, it runs like this: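 Reporter transcript induction is measured by fluorescence after capillary electrophoresis of RT-PCR products from HepG2 cells exposed 24 h. Cis-regulated reporter units report endogenous factor activity; curves fitted both directions against DMSO.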
Sequence of Hepatocyte nuclear factor 3-beta (Homo sapiens) (Q9Y261 whole entry, looked up): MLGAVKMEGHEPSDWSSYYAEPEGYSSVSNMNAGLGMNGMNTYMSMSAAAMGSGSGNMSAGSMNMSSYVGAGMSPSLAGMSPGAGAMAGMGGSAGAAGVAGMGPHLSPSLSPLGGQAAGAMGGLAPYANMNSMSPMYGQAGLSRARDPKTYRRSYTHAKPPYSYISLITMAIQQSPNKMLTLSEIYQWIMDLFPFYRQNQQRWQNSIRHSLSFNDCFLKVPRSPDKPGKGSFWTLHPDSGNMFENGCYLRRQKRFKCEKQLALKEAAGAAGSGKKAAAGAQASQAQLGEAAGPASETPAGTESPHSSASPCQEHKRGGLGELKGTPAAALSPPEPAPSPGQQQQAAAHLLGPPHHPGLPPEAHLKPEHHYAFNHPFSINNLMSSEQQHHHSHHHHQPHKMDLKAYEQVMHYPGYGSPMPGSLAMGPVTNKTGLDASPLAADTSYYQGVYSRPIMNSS

Test [8] can be described thus: ATG_FoxO_CIS: Attagene CIS-FACTORIAL HepG2 Assay for human Forkhead box O (FoxO) (AID 2282943). As to conditions: HepG2 Attagene cis-reporter, FoxO element, mRNA; actives raise or lower the signal. In short, it runs like this: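 Read-out: fluorescence of 6-FAM-labelled reporter cDNA fragments resolved by capillary electrophoresis. Transiently transfected HepG2 cells were dosed for 24 h; activity fitted in both directions relative to DMSO controls.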

Test [9] in a line: ATG_GATA_CIS: Attagene CIS-FACTORIAL HepG2 Assay for human GATA Binding Protein (AID 2282944). As to conditions: HepG2 GATA cis-element reporter, Attagene multiplex mRNA; actives raise or lower the signal. The procedure, abridged: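 DMSO serves as negative control and baseline for bidirectional fitting of reporter mRNA changes. HepG2 cells bearing transiently transfected cis-promoter reporters were exposed 24 h; transcripts detected via RT-PCR and capillary electrophoresis.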

The nature of test [10]: ATG_GLI_CIS: Attagene CIS-FACTORIAL HepG2 Assay for human Zinc Finger Protein GLI1 (AID 2282945). Conditions: HepG2, Attagene cis-factorial reporter mRNA, GLI element; actives raise or lower the signal. In short, it runs like this: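 Transiently transfected HepG2 cells report endogenous transcription factor activity via cis-element-driven reporter units. After 24 h compound exposure, reporter mRNA was measured by RT-PCR with capillary electrophoresis; bidirectional fitting against DMSO baseline.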

The nature of test [11]: ATG_GRE_CIS: Attagene CIS-FACTORIAL HepG2 Assay for human Glucocorticoid Response Elements (GRE) (AID 2282947). As to conditions: HepG2 GRE cis-reporter, Attagene multiplex mRNA; actives raise or lower the signal. The procedure, abridged:
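Read-out: fluorescent reporter-transcript fragments separated by capillary electrophoresis after RT-PCR. Transiently transfected HepG2 cells carrying cis-element-driven reporter units were dosed for 24 h; gain or loss of signal fitted against DMSO control.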

Test [12] is described as follows: ATG_ISRE_CIS: Attagene CIS-FACTORIAL HepG2 Assay for human Interferon Regulatory Factor 1 (IRF1) binding to an Interferon-Stimulated Response Element (ISRE) (AID 2282948). As to conditions: HepG2 ISRE cis-reporter (Attagene), mRNA transcription readout; actives raise or lower the signal. The procedure, abridged:
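Read-out: fluorescent RT-PCR products resolved by capillary electrophoresis, reporting endogenous transcription factor activity via ISRE-driven reporter mRNA in transfected HepG2 cells dosed for 24 h; gain or loss fitted relative to DMSO.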

Test [13] is described as follows: ATG_M_32_CIS: Attagene CIS-FACTORIAL HepG2 Assay for M32 Transcription Factor (Internal Marker) (AID 2282949).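 Note: background control marker of the multiplexed CIS panel rather than a real target.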 As to conditions: HepG2 Attagene cis-factorial M32 reporter, mRNA; actives raise or lower the signal. The procedure, abridged:
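Using DMSO as baseline, bidirectional curve fits were applied to reporter mRNA signals. These came from transiently transfected HepG2 cells exposed for 24 h, with RNA analysed by RT-PCR, FAM primer extension, HpaI digestion and CE.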

The nature of test [14]: ATG_M_06_CIS: Attagene CIS-FACTORIAL HepG2 Assay for M06 Transcription Factor (Internal Marker) (AID 2282950). As to conditions: HepG2 Attagene CIS-FACTORIAL M06 internal marker reporter; actives raise or lower the signal. The procedure, abridged: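 Fluorescence-labelled RT-PCR products from cis-promoter reporter units, cut with HpaI and resolved by capillary electrophoresis, give the signal. Cells are human HepG2, dosed for 24 h. Serves as background control, fitted relative to DMSO.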

The target in test [15] is Hypoxia-inducible factor 1-alpha (Homo sapiens) (UniProt Q16665). Kind of test: ATG_HIF1a_CIS: Attagene CIS-FACTORIAL HepG2 Assay for human Hypoxia Inducible Factor 1 (HIF1A) (AID 2282951). Conditions: HepG2 Attagene cis-factorial HIF1a reporter transcription; actives raise or lower the signal. The procedure, abridged: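 Fluorescence intensity of capillary-separated, 6-FAM-labelled reporter amplicons gives mRNA induction in HepG2 cells carrying transfected cis-promoter reporter units; cells exposed 24 h, responses fitted up or down from DMSO.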
Sequence of Hypoxia-inducible factor 1-alpha (Homo sapiens) (Q16665 whole entry, looked up): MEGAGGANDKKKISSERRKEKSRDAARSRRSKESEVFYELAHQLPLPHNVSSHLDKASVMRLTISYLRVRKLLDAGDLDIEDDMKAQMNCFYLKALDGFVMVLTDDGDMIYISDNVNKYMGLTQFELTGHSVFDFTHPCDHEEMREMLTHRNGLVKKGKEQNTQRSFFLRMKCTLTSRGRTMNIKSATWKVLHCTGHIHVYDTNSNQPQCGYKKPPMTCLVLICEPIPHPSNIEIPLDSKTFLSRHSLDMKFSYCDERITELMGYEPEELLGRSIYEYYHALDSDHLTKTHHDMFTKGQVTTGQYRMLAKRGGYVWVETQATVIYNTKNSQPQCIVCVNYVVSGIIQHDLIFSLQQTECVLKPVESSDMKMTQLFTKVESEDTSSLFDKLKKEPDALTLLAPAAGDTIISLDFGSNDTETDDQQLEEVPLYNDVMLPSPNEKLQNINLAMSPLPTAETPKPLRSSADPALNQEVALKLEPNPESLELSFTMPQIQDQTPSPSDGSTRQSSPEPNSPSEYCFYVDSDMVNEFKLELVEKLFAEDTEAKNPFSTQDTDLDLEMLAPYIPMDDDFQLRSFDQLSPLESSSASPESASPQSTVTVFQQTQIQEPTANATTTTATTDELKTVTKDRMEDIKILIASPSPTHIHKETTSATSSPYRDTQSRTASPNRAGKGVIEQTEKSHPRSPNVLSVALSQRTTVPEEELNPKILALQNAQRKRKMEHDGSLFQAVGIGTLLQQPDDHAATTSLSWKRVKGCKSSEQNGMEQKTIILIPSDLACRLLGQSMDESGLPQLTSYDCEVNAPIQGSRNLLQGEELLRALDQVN

Test [16] addresses Hepatocyte nuclear factor 6 (Homo sapiens) (UniProt Q9UBC0). Kind of test: ATG_HNF6_CIS: Attagene CIS-FACTORIAL HepG2 Assay for human Hepatocyte Nuclear Factor 6 (HNF6) (AID 2282952). As to conditions: HepG2 Attagene cis-factorial HNF6 reporter transcription; actives raise or lower the signal. The procedure, abridged: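 First, HepG2 cells were transfected with the multiplexed cis reporter library and dosed with chemical for 24 h. Next, RNA was reverse-transcribed, PCR-amplified and fluorescently labelled. Finally, HpaI-digested fragments were read by capillary electrophoresis.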

The target of test [17] is Heat shock factor protein 1 (Homo sapiens) (UniProt Q00613). Kind of test: ATG_HSE_CIS: Attagene CIS-FACTORIAL HepG2 Assay for human Heat Shock Transcription Factor 1 (HSE) (AID 2282953). Conditions: HepG2 HSE cis-reporter, Attagene RNA transcription; actives raise or lower the signal. In short, it runs like this: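 After a 24 h incubation with test chemical, transfected HepG2 cells were harvested for RNA; reporter transcripts were measured by RT-PCR and capillary electrophoresis. Values reflect gain or loss of signal relative to DMSO.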
Sequence of Heat shock factor protein 1 (Homo sapiens) (Q00613 whole entry, looked up): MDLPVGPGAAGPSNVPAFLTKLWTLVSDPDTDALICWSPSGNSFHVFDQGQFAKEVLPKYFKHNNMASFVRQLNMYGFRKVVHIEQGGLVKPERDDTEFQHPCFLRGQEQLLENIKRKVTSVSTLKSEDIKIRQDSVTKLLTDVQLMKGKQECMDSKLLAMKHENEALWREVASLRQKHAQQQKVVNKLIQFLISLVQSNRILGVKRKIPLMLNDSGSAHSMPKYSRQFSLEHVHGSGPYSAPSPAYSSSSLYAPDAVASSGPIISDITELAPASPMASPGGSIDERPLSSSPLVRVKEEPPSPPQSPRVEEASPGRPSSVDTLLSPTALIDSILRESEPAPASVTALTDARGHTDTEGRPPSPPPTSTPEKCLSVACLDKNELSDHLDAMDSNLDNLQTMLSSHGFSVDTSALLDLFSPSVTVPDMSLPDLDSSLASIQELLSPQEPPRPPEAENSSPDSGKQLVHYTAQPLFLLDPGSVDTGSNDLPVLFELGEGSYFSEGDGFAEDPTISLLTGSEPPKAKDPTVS

A short description of test [18]: ATG_MRE_CIS: Attagene CIS-FACTORIAL HepG2 Assay for human Metal Responsive Element (MRE) (AID 2282954). As to conditions: HepG2 MRE cis-reporter transcription, Attagene multiplex; actives raise or lower the signal. In short, it runs like this: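 RT-PCR/capillary electrophoresis readout of reporter mRNA, 24 h post-dosing, in HepG2 cells transfected with multiplexed cis-regulated reporter constructs. Gain or loss of signal fitted bidirectionally against DMSO baseline.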

Test [19] concerns the target Bile acid receptor (Homo sapiens) (UniProt Q96RI1). Kind of test: ATG_IR1_CIS: Attagene CIS-FACTORIAL HepG2 Assay for human Nuclear Receptor Subfamily 1 Group H Member 4 (NR1H4), IR1 submotif (AID 2282946). As to conditions: IR1 reporter transcription, actives raise or lower the signal. The procedure, abridged:
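Fluorescence of capillary-separated, HpaI-digested RT-PCR reporter products gave IR1-element mRNA induction in HepG2 cells 24 h after dosing. Endogenous transcription factors drove the cis-regulated reporters; activity was fitted bidirectionally against DMSO.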

Sequence of Hepatocyte nuclear factor 6 (Homo sapiens) (Q9UBC0 whole entry, looked up, the tested form may be a part): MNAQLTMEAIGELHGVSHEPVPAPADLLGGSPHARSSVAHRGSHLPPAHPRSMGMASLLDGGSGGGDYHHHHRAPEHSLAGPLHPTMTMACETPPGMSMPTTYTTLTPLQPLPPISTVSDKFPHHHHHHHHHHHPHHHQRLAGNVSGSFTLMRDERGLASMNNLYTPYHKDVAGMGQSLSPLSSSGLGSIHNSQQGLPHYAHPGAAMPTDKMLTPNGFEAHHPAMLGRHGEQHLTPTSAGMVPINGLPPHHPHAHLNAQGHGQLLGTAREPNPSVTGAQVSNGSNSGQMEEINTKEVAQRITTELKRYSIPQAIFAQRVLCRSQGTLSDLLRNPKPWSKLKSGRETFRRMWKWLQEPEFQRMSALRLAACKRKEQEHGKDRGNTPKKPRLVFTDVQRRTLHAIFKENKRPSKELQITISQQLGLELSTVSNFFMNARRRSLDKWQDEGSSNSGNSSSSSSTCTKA
Sequence of Transcription factor E2F1 (Homo sapiens) (Q01094 whole entry, looked up): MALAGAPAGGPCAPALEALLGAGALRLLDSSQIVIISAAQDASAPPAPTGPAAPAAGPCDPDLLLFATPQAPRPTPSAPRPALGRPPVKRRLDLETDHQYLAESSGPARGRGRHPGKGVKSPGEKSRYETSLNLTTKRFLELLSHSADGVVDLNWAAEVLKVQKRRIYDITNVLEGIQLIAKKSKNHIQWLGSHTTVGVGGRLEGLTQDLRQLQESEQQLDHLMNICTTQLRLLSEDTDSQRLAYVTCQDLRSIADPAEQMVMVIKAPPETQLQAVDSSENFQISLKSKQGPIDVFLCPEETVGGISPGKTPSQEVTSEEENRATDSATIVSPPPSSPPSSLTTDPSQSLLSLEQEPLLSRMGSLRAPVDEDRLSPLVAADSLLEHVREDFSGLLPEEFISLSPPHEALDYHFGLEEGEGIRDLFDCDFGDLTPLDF
Sequence of Bile acid receptor (Homo sapiens) (Q96RI1 whole entry, looked up): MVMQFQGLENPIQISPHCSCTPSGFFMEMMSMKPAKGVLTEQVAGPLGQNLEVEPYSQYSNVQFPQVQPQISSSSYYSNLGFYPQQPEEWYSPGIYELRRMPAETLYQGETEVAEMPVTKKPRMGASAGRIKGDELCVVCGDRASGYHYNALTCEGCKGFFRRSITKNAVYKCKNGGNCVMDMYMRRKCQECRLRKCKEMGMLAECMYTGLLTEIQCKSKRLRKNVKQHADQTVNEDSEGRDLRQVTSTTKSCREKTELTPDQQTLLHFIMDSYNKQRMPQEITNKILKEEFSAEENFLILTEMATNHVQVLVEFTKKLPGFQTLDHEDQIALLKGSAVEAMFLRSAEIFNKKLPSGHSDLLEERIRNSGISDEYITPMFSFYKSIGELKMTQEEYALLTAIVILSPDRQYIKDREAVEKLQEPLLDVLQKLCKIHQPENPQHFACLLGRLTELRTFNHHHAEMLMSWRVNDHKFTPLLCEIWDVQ

By AC50 is commonly meant the concentration at which the activity in the assay is half-maximal. In the case of `CC(C)Oc1cccc(NC(=O)c2ccccc2C(F)(F)F)c1`, the molecule was called inactive in test [1], in test [2], in test [3], in test [4], in test [6] and in test [7]. Further, the outcome in test [8], in [9], in test [10], in [11], in [12] and in test [13] was inactive. Moreover, the call in test [14], in test [15], in test [16] and in test [17] was inactive. The half-maximal activity concentration (AC50) in test [5] is 13.3 µM (active); in [18], 28.7 µM (active).

As to `CS(=O)(=O)c1cc(C(F)(F)F)ccc1C(=O)c1cnoc1C1CC1`, the result in test [1], in test [2], in test [3], in test [4], in [5] and in test [6] was inactive. The result in test [7], in test [8], in test [9], in test [10], in test [12] and in [13] was inactive. The molecule was classed as inactive in [14], in [15], in test [16] and in test [17].

For `CCC(C)n1c(=O)[nH]c(C)c(Br)c1=O` (centres undefined), the call in [1], in [2], in test [3], in test [4], in test [5] and in test [6] was inactive. For the same molecule, the molecule was classed as inactive in test [7], in test [8], in test [9], in [10], in test [19] and in [12]. The molecule was called inactive in test [13], in test [14], in test [15], in test [16], in test [17] and in [18].

With `CC1(C)CON(Cc2ccccc2Cl)C1=O`, the result in [1], in test [2], in [3], in test [4], in test [6] and in test [7] was inactive. The outcome in [8], in [9], in test [10], in [12], in test [13] and in [14] was inactive. Moreover, the result in [15], in [16] and in [18] was inactive. For the same molecule, the AC50 in test [5] was 50 µM (active).

Regarding `CC(C)N1C(=O)c2ccccc2NS1(=O)=O`, the result in test [1], in [2], in test [3], in test [4], in test [5] and in test [6] was inactive. Further, the result in test [7], in test [8], in test [9], in test [10], in [12] and in test [13] was inactive. Moreover, the call in test [14], in [15], in test [16] and in test [18] was inactive.
